An excerpt weighted towards active compounds, which were near 0.36% of everything screened.
CapD inh – blocks the Bacillus anthracis CapD enzyme. purified CapD enzyme, fluorescence intensity read-out; stronger effect = lower value. z-score (test concentration not listed). hit rate 0.23% among 140,000. AID 492967; in the data active = z-score mostly below about -2.9, no sharp cut-off; inactive = mostly above about -1.9
AID504770 – growth inhibitors of E. coli YBA685 in a screen for V. cholerae RctB (chromosome II replication) inhibitors. hit rate 0.27% among 130,000. AID 504770. E. coli YBA685 rctB-dependent plasmid, OD600 growth, 3 h; stronger effect = lower value. z-score (concentration not given with the values); in the data active = z-score below about -2, passing the limit was not always enough
Starred values were filed as active, the others as inactive; . = not tested or not shown.

SMILES	CapD inh	AID504770
CN(C)c1ccc(C(C(=O)NC2CCCCC2)N(Cc2ccco2)C(=O)Cc2c[nH]c3ccccc23)cc1 (centres undefined)	.	0.1
COc1cc2sc(=NC(=O)CCS(=O)(=O)c3ccccc3)n(C)c2cc1OC	.	0.2
O=c1cc(CN2CCOCC2)nc2sccn12	.	-0.15
Cc1cc(C)c(/C=N/NC(N)=O)c(C)c1/C=N/NC(N)=O	.	-3.2*
COC(=O)c1ccc2c(=O)[nH]c(COC(=O)c3ccccc3SCC(=O)N3CCCC3)nc2c1	.	-0.35
COc1ccccc1N(C(C)=O)S(=O)(=O)c1ccc(Cl)cc1	-4.7*	-0.85
CCOC(=O)c1cc(C)n(CC(=O)OCc2ccc(C#N)cc2)c1C	.	-0.8
Clc1ccc(OCCn2ccnc2)c(Br)c1	-0.32	-2.7*
CCc1ccc(NS(=O)(=O)c2ccc3[nH]cc(C(=O)N(CC)CC)c(=O)c3c2)cc1	-0.21	2.2
COC(=O)c1ccccc1NC(=O)c1sc2ncn(CC(=O)Nc3cccc(C(F)(F)F)c3)c(=O)c2c1C	-0.42	.
CCOc1ccc(-c2cc(C(N)=O)on2)cc1	-0.86	-0.25
Nc1nc(=Nc2ccccc2)ss1	0.44	-4.2*
Cc1c(Cl)cccc1NC(=O)NCCSCc1ccco1	-0.045	.
N#CSc1ccc(N)cc1	-1.9	-1.5
CCOc1cc(CNc2ncn[nH]2)ccc1OCC(=O)NC(C)(C)C	-0.42	-2.5*
O=C(CN1C(=O)COc2ccccc21)c1ccc(Cl)cc1	.	-1.6
CC(=O)n1c(N)nc2ccccc21	-0.48	-0.25
Nc1ccc(Oc2cccc3cccnc23)c(Cl)c1	0.32	-0.05
O=C(O)c1ccc2c(c1)C1C=CCC1C(c1ccc(Br)cc1)N2 (centres undefined)	-1.4	-0.15
O=C(Oc1cc(Cl)cc(Cl)c1)c1ccno1	-1.1	-2.5*
CC1=C(C(=O)OCc2ccccc2)C(c2ccc(OCc3ccccc3)cc2)NC(=O)N1C (centres undefined)	-0.58	.
CNC(=O)Nc1ccccc1NC1=C(C(=O)OC)CSC1	2.4	-2.2*
COc1ccc(NC(=O)c2nc(S(C)(=O)=O)ncc2Cl)cc1Cl	-1.1	-0.85
CCSC(=S)NC1CCS(=O)(=O)C1 (centres undefined)	0.99	-0.8
CC(C)(C)C(=O)NCNc1cc(C(F)(F)F)ccc1Cl	-0.34	.
SMILES	CapD inh	AID504770
CCOc1ccccc1-n1nnnc1SCC(=O)c1cc(Cl)ccc1OC	.	-0.4
CN(C)c1ccc(O)c2c1C[C@H]1C[C@H]3[C@H](N(C)C)C(=O)C(C(N)=O)=C(O)[C@@]3(O)C(=O)C1=C2O	0.45	.
S=c1[nH]nc(-c2ccccc2)n1/N=C/C=C/c1ccco1	-2.4	0.05
Cn1c(CSc2cccs2)nnc1SCC(=O)Nc1ccc(Cl)cc1	-0.02	-0.05
O=C(NCc1ccco1)NCC(F)(F)F	-0.39	-0.45
COc1ccc(C(=O)NCCn2cc(SCC(=O)N3CCCCC3)c3ccccc32)cc1	-0.71	0.25
COC(=O)c1ccc(Nc2nc(-c3ccc(Br)cc3)c(C)s2)cc1	35	1.5
CC(C)=CCOc1cc(C)cc2oc(=O)c3c(c12)CCCC3	6.5	.
O=C(O)CCSc1nnc(-c2cccs2)o1	.	0.6
CCCCn1c(/N=C/c2c[nH]c3ccccc23)nc2ccccc21	.	-1.3
CCOC(=O)C1=C(C)N=c2s/c(=C\c3cc([N+](=O)[O-])c(OC)cc3OC)c(=O)n2C1c1ccc(OC)cc1 (centres undefined)	-0.02	.
COc1ccc(C(=O)NCCn2cc(SCC(=O)Nc3ccccc3)c3ccccc32)cc1	1.8	-2.5*
O=c1oc(-c2c(Cl)cccc2Cl)ns1	0.15	.
Cc1cc(C)c(C=C2C(=O)CCCC2=O)[nH]1	-7.6*	0.2
[O-]c1n[n+](-c2ccccc2)no1	0.27	-3*
CN(C)[C@@H]1C(=O)C(C(N)=O)=C(O)[C@@]2(O)C(=O)C3=C(O)c4c(O)cccc4[C@@](C)(O)[C@H]3C[C@@H]12	0.03	-3.2*
COc1ccc(C2C=C(c3ccc(Br)cc3)NC(=S)N2)cc1 (centres undefined)	0.68	.
C=CCSc1ncc2c(=S)[nH]c(=S)[nH]c2n1	-4.6*	-0.2
N#COc1ccc(Oc2ccc(OC#N)cc2)cc1	-4.9*	-0.45
CCCn1c(SCC(=O)c2ccc3c(c2)OCCO3)nnc1-c1ccco1	.	-3.8*
Cc1cc(NS(=O)(=O)c2ccc(N=Cc3ccccc3O)cc2)no1	2.1	-0.5
CC1(C)Cc2c(c(-c3ccccc3)[nH]c(=O)c2C#N)CO1	.	-0.2
N#CC(C#N)=NNc1ccc(SC(F)F)cc1	.	-3.4*
O=C(OCC1CCCCO1)N1CCc2c([nH]c3ccccc23)C1 (centres undefined)	0.66	.
C=C1c2c(Cl)ccc(O)c2C(O)=C2C(=O)[C@]3(O)C(O)=C(C(N)=O)C(=O)[C@@H](N(C)C)[C@@H]3[C@@H](O)[C@H]12	0.66	-4.2*
COc1cc(/C=C2/SC(=S)N(NC(C)=O)C2=O)ccc1O	-4.8*	-0.2

Source: PubChem BioAssay (ICCB-Longwood Screening Facility, Harvard Medical School)
